Experimental data reported in the supplement of paper PMC8371130.
Counter-ions that a name gives are not always drawn.

Tested on: HL-1
Test: relative cell viability (CellTiter-Glo) vs DMSO control (% of DMSO control); higher = more viable cells
In short: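 HL-1 mouse atrial cardiomyocytes were seeded into 384-well plates at 1000 cells per well along with compounds at 40, 200, 1000 or 5000 nM in 0.01% DMSO. After one day, the cells were moved to a hypoxic workstation (1% O2) for 48 h and then reoxygenated for 24 h in a normal incubator, while others remained in normoxia for the same period. Cell viability was measured by CellTiter-Glo luminescence and normalised to vehicle-treated control cells.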

[1] = oxygen condition: hypoxia 48 h (1% O2) + reoxygenation 24 h, 40 nM
[2] = oxygen condition: hypoxia 48 h (1% O2) + reoxygenation 24 h, 200 nM
[3] = oxygen condition: hypoxia 48 h (1% O2) + reoxygenation 24 h, 1000 nM
[4] = oxygen condition: hypoxia 48 h (1% O2) + reoxygenation 24 h, 5000 nM
[5] = oxygen condition: normoxia 72 h, 40 nM
[6] = oxygen condition: normoxia 72 h, 200 nM
[7] = oxygen condition: normoxia 72 h, 1000 nM
[8] = oxygen condition: normoxia 72 h, 5000 nM

SMILES	relative cell viability [1]	relative cell viability [2]	relative cell viability [3]	relative cell viability [4]	relative cell viability [5]	relative cell viability [6]	relative cell viability [7]	relative cell viability [8]
CO[C@H]1C[C@@H]2CC[C@@H](C)[C@@](O)(O2)C(=O)C(=O)N2CCCC[C@H]2C(=O)O[C@H]([C@H](C)C[C@@H]2CC[C@@H](OC(=O)C(C)(CO)CO)[C@H](OC)C2)CC(=O)[C@H](C)/C=C(\C)[C@@H](O)[C@@H](OC)C(=O)[C@H](C)C[C@H](C)/C=C/C=C/C=C/1C [Temsirolimus]	70.7	67.6	74.2	61.7	60.2	67.5	81.1	44
CCOc1nc2cccc(C(=O)OCc3oc(=O)oc3C)c2n1Cc1ccc(-c2ccccc2-c2noc(=O)[nH]2)cc1 [Azilsartan Medoxomil]	101	99.2	116	116	93.4	103	100	114
CNC(=C[N+](=O)[O-])NCCSCc1ccc(CN(C)C)o1 [Ranitidine]	82.2	102	97.9	106	90.9	105	106	112
CN1CCCC(n2nc(Cc3ccc(Cl)cc3)c3ccccc3c2=O)CC1 (centres undefined) [Azelastine hydrochloride]	96.2	98.2	101	85.4	97.9	102	96.4	84.2
CCOC(=O)C1=C(COCCN)NC(C)=C(C(=O)OC)C1c1ccccc1Cl (centres undefined) [Amlodipine besylate]	88	102	102	105	103	105	106	102
Cc1cccc(CN2CCN(C(c3ccccc3)c3ccc(Cl)cc3)CC2)c1 (centres undefined) [Meclizine 2HCl]	101	108	98.5	107	101	109	111	103
O=P(O)(O)C(O)(Cc1cccnc1)P(=O)(O)O [Risedronate sodium]	103	112	107	122	111	107	121	116
CC1=CC(=O)c2ccccc2C1=O [Menadione]	100	98.2	102	109	101	104	101	106
CC(=O)NS(=O)(=O)c1ccc(N)cc1 [sulfacetamide sodium]	97.5	98.4	106	104	102	107	107	108
CO[C@@H]1[C@@H](OC(N)=O)[C@@H](O)[C@H](Oc2ccc3c(O)c(NC(=O)c4ccc(O)c(CC=C(C)C)c4)c(=O)oc3c2C)OC1(C)C [Novobiocin sodium]	100	102	102	110	97.1	99.2	101	113
CCOC(=O)C1=C(COCCN)NC(C)=C(C(=O)OC)C1c1ccccc1Cl (centres undefined) [Amlodipine]	102	101	113	100	107	107	93.2	106
CC(C)OC(=O)C(C(=O)OC(C)C)=C1SC=CS1 [Malotilate]	89.7	105	115	109	102	104	111	109
O=P(O)(O)C(O)(Cn1ccnc1)P(=O)(O)O [Zoledronic Acid]	104	100	100	111	104	107	102	109
CN1C2=CC(=O)/C(=N\NC(N)=O)C=C2CC1S(=O)(=O)O (centres undefined) [Carbazochrome sodium sulfonate]	99	97	101	112	95	102	89.9	108
CC(S)C(=O)NCC(=O)O (centres undefined) [Tiopronin]	95.4	102	104	105	99.2	98.9	101	103
CNC(=O)c1cc(Oc2ccc(NC(=O)Nc3ccc(Cl)c(C(F)(F)F)c3)c(F)c2)ccn1 [Regorafenib]	107	113	109	114	110	110	114	134
CN1C(CCl)Nc2cc(Cl)c(S(N)(=O)=O)cc2S1(=O)=O (centres undefined) [Methyclothiazide]	106	98.5	105	110	108	106	109	115
CC/C(=C(/CC)c1ccc(O)cc1)c1ccc(O)cc1 [Diethylstilbestrol]	105	106	107	109	108	96.7	108	112
NCCCCCC(=O)O [Aminocaproic acid]	102	102	106	107	106	103	110	112

SMILES	relative cell viability [1]	relative cell viability [2]	relative cell viability [3]	relative cell viability [4]	relative cell viability [5]	relative cell viability [6]	relative cell viability [7]	relative cell viability [8]
O=C(c1ccccc1)c1ccc2n1CCC2C(=O)O (centres undefined) [Ketorolac]	104	105	104	109	102	98.3	103	111
NC[C@H]1CC[C@H](C(=O)O)CC1 [Tranexamic acid]	99.9	102	100	104	101	104	102	112
Cc1onc(-c2ccccc2)c1-c1ccc(S(N)(=O)=O)cc1 [Bextra]	101	97.9	104	107	103	100	95.1	111
Cc1ccc(O)c([C@H](CCN(C(C)C)C(C)C)c2ccccc2)c1 [Tolterodine tartrate]	108	105	102	109	104	112	107	110
COc1ccc(CC2c3cc(OC)c(OC)cc3CC[N+]2(C)CCC(=O)OCCCCCOC(=O)CC[N+]2(C)CCc3cc(OC)c(OC)cc3C2Cc2ccc(OC)c(OC)c2)cc1OC (centres undefined) [Atracurium besylate]	104	96.7	91.2	23.1	101	93.3	95.7	18.9
CCOC(=O)[C@H](CCc1ccccc1)N[C@@H](C)C(=O)N1CCC[C@H]1C(=O)O [Enalapril maleate]	101	101	103	105	98.5	103	99.2	99
Nc1ccc(C(=O)O)c(O)c1 [Aminosalicylate sodium]	95.2	102	102	108	105	105	114	108
Clc1ccc(COC(Cn2ccnc2)c2ccc(Cl)cc2Cl)c(Cl)c1 (centres undefined) [Miconazole]	96.8	99.4	98.3	104	101	101	101	106
NC(=O)N1c2ccccc2CC(=O)c2ccccc21 [Oxcarbazepine]	104	105	116	102	108	127	116	109
CC[C@]1(O)C[C@@H]2CN(CCc3c([nH]c4ccccc34)[C@@](C(=O)OC)(c3cc4c(cc3OC)N(C)[C@H]3[C@@](O)(C(=O)OC)[C@H](OC(C)=O)[C@]5(CC)C=CCN6CC[C@]43[C@@H]65)C2)C1 [Vinblastine]	35.3	41.6	43.5	37.2	28	32.3	36	35.9
CC1Cc2ccccc2N1NC(=O)c1ccc(Cl)c(S(N)(=O)=O)c1 (centres undefined) [Indapamide]	106	104	110	114	105	102	106	121
COc1cc(C(C)=O)ccc1OCCCN1CCC(c2noc3cc(F)ccc23)CC1 [Iloperidone]	108	104	107	107	99.6	109	119	109
CCN(Cc1ccncc1)C(=O)C(CO)c1ccccc1 (centres undefined) [Tropicamide]	102	99.4	101	107	99.4	102	101	104
Cc1onc(-c2ccccc2Cl)c1C(=O)N[C@@H]1C(=O)N2[C@@H]1SC(C)(C)[C@@H]2C(=O)O [Cloxacillin sodium]	96	106	106	107	101	102	102	100
NS(=O)(=O)c1cc2c(cc1Cl)NCNS2(=O)=O [Hydrochlorothiazide]	103	106	110	106	110	107	107	115
CCOC(=O)[C@H](CCc1ccccc1)N[C@@H](C)C(=O)N1Cc2cc(OC)c(OC)cc2C[C@H]1C(=O)O [Moexipril HCl]	105	102	107	67.2	100	98.2	90.7	64.1
NC(=O)c1cn(Cc2c(F)cccc2F)nn1 [Rufinamide]	103	106	109	112	106	106	111	112
N[C@@H]1CCCCN(c2c(F)cc3c(=O)c(C(=O)O)cn(C4CC4)c3c2Cl)C1 [Besifloxacin HCl]	96.9	99.1	96.7	101	101	99.5	98.6	102
Clc1ccc2c(c1)CCc1cccnc1C2=C1CCNCC1 [Desloratadine]	92.5	109	102	97	105	97.5	104	103
